Structures are written as SMILES. About 83,000 compounds went through this panel and 20% of them were active in at least one assay; those are over-represented in the sample as a whole.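 Percent growth is the endpoint: 0 to 100 indicates growth inhibition (40 means 60% inhibition), 0 means no net growth, and negative values indicate cell death.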 Unmarked numbers belong to inactive results. Activity calls are given as the source filed them. Rule for the calls: active = growth percent below 10; inactive = the rest.

The results in this text go back to PubChem BioAssay (NCI).

What all share (assay): NCI-60 one-dose screen, 48 h (100 = growth as untreated, 0 = no growth, -100 = all killed)
Common to all, as to details: 10 µM unless noted

Experiment [1] concerns NCI-H23 lung.
Experiment [2] has as its system NCI-H226 lung.
For experiment [3], the system named is NCI-H322M lung.
For experiment [4], the system named is HOP-62 NSCLC.
The subject of experiment [5] is NCI-H460 lung.
In experiment [6] the test system is HOP-92 NSCLC.
The test system of experiment [7] is NCI-H522 lung.
In experiment [8] the test system is A549/ATCC NSCLC.
For experiment [9], the system named is 786-0 renal.
Experiment [10] concerns COLO 205 colon.
Experiment [11] has as its system DU-145 prostate.
Experiment [12] deals with K-562 leukemia.
Experiment [13] deals with MALME-3M melanoma.
Experiment [14] relates to MDA-MB-231 breast.
Experiment [15] deals with RXF 393 renal.
In experiment [16] the test system is SF-268 CNS.
Experiment [17] concerns SF-295 CNS.
Experiment [18] deals with SF-539 CNS.
The test system of experiment [19] is UACC-257 melanoma.
The test system of experiment [20] is M14 melanoma.

Consider `C=CCCC(=O)N1C=CC(=O)[C@H](O)[C@@H]1/C=C/c1ccccc1`, for which the growth was 52.8% [100 µM] in experiment [1]; 26.8% [100 µM] in [2]; 59% [100 µM] in experiment [3]; 35.3% [100 µM] in experiment [4]; 15.2% [100 µM] in experiment [5]; 70.6% [100 µM] in [6]. The growth is 74.1% [100 µM] in experiment [7]; 52% [100 µM] in [8]; 14.2% [100 µM] in experiment [9]; 34% [100 µM] in [10]; 35.7% [100 µM] in experiment [11]; 26.3% [100 µM] in experiment [12]. Moreover, the growth was 89.3% [100 µM] in experiment [13]; 52.3% [100 µM] in experiment [14]; 78.9% [100 µM] in experiment [15]; 35.9% [100 µM] in experiment [16]; 33.4% [100 µM] in [17]; 19.2% [100 µM] in [18]. For the same compound, the growth is 64.9% [100 µM] in experiment [19] and -19.8% [100 µM] (active) in [20].
Consider `O=C(/C=C/C12c3ccccc3C(c3ccccc31)C1C(=O)NC(=O)C12)c1ccc(F)cc1` (stereo not given), for which the growth in experiment [1] is 9.23% (active); in [2], 36.9%; in [3], -4.89% (active); in experiment [4], -45.3% (active); in experiment [5], 2.15% (active); in experiment [6] it was -30.9% (active). Further, the growth in experiment [7] was 2.09% (active); in experiment [8] it was 10.6%; in experiment [9], -9.86% (active); in experiment [10], -45.4% (active); in experiment [11], 22.2%; in [12] it was 6.1% (active). For the same compound, the growth in [13] was 20.2%; in [14] it was 11.9%; in experiment [15], -35.4% (active); in [16], 31.3%; in experiment [17], 11.5%; in experiment [18], 6.05% (active). Moreover, the results for the growth in [19] and in experiment [20] were 27.3% and 10.2%, respectively.
Turning to `COP(=O)(OC)c1nnn(-c2cccc([N+](=O)[O-])c2)c1C`, the growth in experiment [1] is 107%; in [2], 120%; in experiment [3], 114%; in experiment [4] it was 110%; in [5], 104%; in experiment [6] it was 119%. The growth in [7] was 90.3%; in experiment [8], 111%; in experiment [9] it was 103%; in [10] it was 122%; in experiment [11], 111%; in [12], 102%. For the same compound, the growth in experiment [13] is 105%; in experiment [14] it was 113%; in experiment [15], 118%; in experiment [16], 98.2%; in experiment [17], 111%; in experiment [18] it was 93.3%. For the same compound, the growth in experiment [19] is 105%; in [20], 104%.
Turning to `CCN(CCO)CC(C)Nc1ccc([N+](=O)[O-])c2sc3ccccc3c(=O)c12` (stereo not given), the growth is 40.2% in experiment [1]; 14.4% in experiment [2]; 15.6% in [3]; 36.9% in experiment [4]; 9.73% (active) in [5]; -0.953% (active) in experiment [6]. Also, the growth in experiment [7] was 15.3%; in [8] it was 12.2%; in experiment [9] it was 34.3%; in experiment [10], 15%; in experiment [11] it was 41.3%; in experiment [12], 12.5%. For the same compound, the growth in [13] was 13.4%; in [14] it was 48.8%; in experiment [15] it was 9.27% (active); in experiment [16] it was 36.1%; in experiment [17], 17.4%; in experiment [18], 25%. Moreover, the growth was 31.5% in experiment [19] and 29.3% in experiment [20].
On to `CN1CCN(CCOc2ccc(-c3cnc4c(-c5ccc(C(F)(F)F)cc5)cnn4c3)cc2)CC1`, for which the growth in experiment [1] is 48.5%; in experiment [2] it was 87.8%; in [3], 64.3%; in [4], 37.5%; in experiment [5] it was -50.3% (active); in experiment [6], 40.4%. Besides, the growth was 44.4% in experiment [7]; -41.1% (active) in [8]; -57.3% (active) in experiment [9]; -55.7% (active) in [10]; 40.7% in [11]; -36% (active) in [12]. The growth in experiment [13] was 50.4%; in experiment [14], 31.6%; in experiment [15], 32.4%; in [16], 48.7%; in [17], 64.4%; in [18] it was 67.6%. In addition, the growth in experiment [19] is 8.47% (active); in experiment [20], -64.2% (active).
With `CCN1C(=O)N(CC)C2C1NN=c1s/c(=C\c3ccccc3Br)c(=O)n12` (stereo not given), the growth in experiment [1] is 27.1%; in [2], 56.7%; in experiment [3] it was 37.5%; in [4], 40%; in experiment [5], 3.66% (active); in [6], 19.5%. In addition, the growth was 0.628% (active) in experiment [7]; 12.3% in experiment [8]; 17.4% in experiment [9]; 3.13% (active) in experiment [10]; 10.5% in [11]; 13.1% in experiment [12]. Moreover, the growth is 42% in experiment [13]; 13.9% in experiment [14]; 50.7% in experiment [15]; 43.9% in experiment [16]; 9.97% (active) in [17]; -16% (active) in [18]. In addition, the growth in [19] was 56%; in experiment [20] it was 8.22% (active).
With `Oc1c(Cl)cc(Cl)c2ccc(Cn3cc(-c4cccc(C(F)(F)F)c4)nn3)nc12`, the growth is 90% in experiment [1]; 90.1% in experiment [2]; 102% in experiment [3]; 97.5% in [4]; 101% in experiment [5]; 55.8% in [6]. The growth was -3.26% (active) in experiment [7]; 97.9% in [8]; 95.6% in [9]; 92.9% in experiment [10]; 63% in experiment [11]; 5.87% (active) in [12]. Moreover, the growth in experiment [13] was 75.8%; in experiment [14] it was 101%; in experiment [15], 33.7%; in experiment [16] it was 88.9%; in experiment [17], 99%; in [18], 75.2%. Besides, the growth is 69.1% in experiment [19] and 62.4% in experiment [20].
Take `Cc1cccc(N2CCN(C(=S)c3ccc4c(c3)OCO4)CC2)c1`: the growth in [1] was 31.3%; in experiment [2], 57.2%; in [3], 33.2%; in experiment [4] it was 28.9%; in experiment [5], 8.2% (active); in experiment [6] it was 74.4%. In addition, the growth in experiment [7] was -25.2% (active); in experiment [8], 31.7%; in experiment [9] it was 30.2%; in experiment [10], -36% (active); in experiment [11], 11%; in [12], 14%. Also, the growth in experiment [13] was 21.8%; in experiment [14], 45.3%; in experiment [15], -15.1% (active); in experiment [16] it was 47.2%; in [17], 2.38% (active); in [18] it was -26.9% (active). Also, the figures for the growth in [19] and in [20] were 32.5% and -4.87% (active), respectively.
With `CCOC(=O)C(=Cc1cccc(C#N)c1)C(=O)OCC`, the growth is 68.4% in experiment [1]; 38.1% in [2]; 91% in experiment [3]; 115% in experiment [4]; 95.9% in experiment [5]; 63.2% in [6]. Further, the growth in [7] is 16.7%; in experiment [8], 75.5%; in experiment [9], 86.4%; in experiment [10], 47.1%; in experiment [11], 48%; in experiment [12], 22.7%. Also, the growth in experiment [13] is 49.9%; in [14], 55.4%; in experiment [15], 33.5%; in [16] it was 64.1%; in experiment [17] it was 95.9%; in [18], 62.9%. In addition, the growth was 69.6% in [19] and 62.3% in experiment [20].
